Source: PubChem BioAssay
Wnt act: activates Wnt/beta-catenin signaling in a reporter cell assay. 300,000 tested, 1.2% active. activation, % at 9.35 µM. AID 743398. activator, plate reader; in the data active = activation above about 30%, passing the limit was not always enough; inconclusive = no clear call, values can overlap the other calls;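 note: 0% = neutral control wells and 100% = positive control wells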
esBAF inh: inhibitors of esBAF chromatin remodeling in mouse ES cells; Bmi1-luciferase knock-in reporter, 24 h; 100% = twice the neutral-well signal; reporter increase, % at 12.5 µM; 350,000 tested, 2% active; in the data active = activation above about 40%; inconclusive = no clear call, values can overlap the other calls;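 note: 0% = median of the plate's neutral control wells and 100% = double that signal; a rise in the Bmi1 reporter signal indicates esBAF inhibition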
MITF TRPM1 HTS: MITF TRPM1 promoter activation in melanoma cells; 300,000 tested, 0.75% active; SK-MEL-5 TRPM1-promoter luciferase, 24 h; % of positive control, neutral wells = 0; activation, % at 12.5 µM;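 active = mean activation of at least 80% with every replicate also reaching 80%; inconclusive = mean reaches 80% but some replicate falls short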;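 note: 0% = neutral control wells and 100% = parthenolide positive control wells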
GAA850 FXN act: activators of GAA850 frataxin (FXN) promoter. HEK293 lucGAA850 FXN promoter luciferase reporter, 24 h; percent of 10 µM SAHA response. activation, % at 6 µM. 360,000 tested, 0.56% active. AID 540364;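 active = activation above the average of all compounds screened plus 3 SD, cutoff fixed separately per campaign, cut at about 7.5% in these data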;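 note: 0% = DMSO wells and 100% = 10 µM SAHA wells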
Statin myotox sup: suppressors of simvastatin-induced myotoxicity in C2C12 myotubes; ATP luminescence, 48 h; scaled: DMSO 0, geranylgeraniol control 100; rescue of ATP level, % at 7.49 µM; 330,000 tested, 0.78% active; AID 602340;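 active = mean ATP rescue above about 67%, or every replicate alone reaching that limit, limit read from the data, passing the limit was not always enough; inconclusive = no clear call, values can overlap the other calls; inactive = mean under the limit and some replicate under it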;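 note: myotubes were challenged with 10 µM simvastatin during compound exposure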
Numbers without * were called inactive; ? = inconclusive; · = not tested or not shown. A selection: hits, their analogues and other compounds. The true share with any hit is near 3.3%.

SMILES	Wnt act	esBAF inh	MITF TRPM1 HTS	GAA850 FXN act	Statin myotox sup
O=C(O)c1ccc(-c2noc(-c3ccccc3Cl)n2)cc1	39*	3	13	3	-19
CO[C@H]1CN(C)C(=O)c2cc(C#N)ccc2OCC[C@@H]2CC[C@@H](OC)[C@@H](CN(C)C(=O)[C@@H]1C)O2	·	-5	·	·	46
Cc1ccc(-c2cc(C(=O)Nc3cccnc3)[nH]n2)c(O)c1C	44*	·	114*	0	·
O=C(Nc1ccc(NC(=O)c2ccccc2Cl)nc1)c1ccco1	9	54*	55	2	-9
C[C@@H]1CCCCO[C@@H](CN(C)Cc2ccc(C(F)(F)F)cc2)[C@H](C)CN([C@@H](C)CO)C(=O)c2cc(NC(=O)c3ccncc3)ccc2O1	·	4	·	·	121*
CN1c2ccc(-c3ccc(F)cc3)cc2[C@@H]2[C@@H](CCN2C(=O)Nc2ccc(F)cc2)[C@@H]1CO	·	-1	·	·	24
O=[N+]([O-])c1ccc(Oc2ccc(/C=N/O)cc2)nc1	0	·	10	3	·
Cc1cccc(C(=O)Oc2ccc(/C=N/O)cc2)c1	11	76*	127*	3	8
CCOC(=O)NC(=O)/C(N=Nc1ccc(C(F)(F)F)cc1)=C(\C)O	0	-13	-7	0	99*
CC(=O)c1cccc(NC(=O)c2cc(-c3cccs3)on2)c1	20	14	36	0	-1
COCC(=O)Nc1ccc2c(c1)[C@H]1C[C@@H](CC(=O)NC3CCCCC3)O[C@H](CO)[C@H]1O2	·	2	·	·	1
Cc1ccc(CCNc2ccc3ccccc3c2)cn1	-1	16	17	0	94*
C[C@@H]1CN([C@H](C)CO)C(=O)Cc2cc(NC(=O)CCCCCC(=O)Nc3ccccc3N)ccc2O[C@@H]1CN(C)Cc1ccc(-c2ccccc2)cc1	·	30	·	·	29
CCn1c2ccccc2c2cc(N)ccc21	-4	-5	-9	2	108*
O=C(CSc1nnc(NC(=O)c2ccccc2[N+](=O)[O-])s1)NC1CCCC1	1	10	-7	2	-9
COc1ccccc1Cc1nc(-c2cccnc2)no1	38*	·	·	-1	·
CCCc1nc2ccc(NC(C)=O)cc2c(=O)n1Cc1ccc(Cl)cc1	16	·	82*	3	·
CCOc1cc(/C=N/Nc2ncnc(Cl)c2N)ccc1O	·	57*	51	5	1
CC(C)NC(=O)N(C)C[C@H]1Oc2cc(-c3cccnc3)ccc2S(=O)(=O)N([C@H](C)CO)C[C@H]1C	·	-10	·	·	19
COc1ccc(-c2noc(Cc3cccs3)n2)cc1	16	55*	119*	4	93*
CCSc1nnc(NC(=O)c2ccc3nc[nH]c3c2)s1	-3	91*	32	2	5
Cc1ccc(-c2nc3ccccc3[nH]2)cc1NC(=O)/C=C/c1ccco1	·	23	44	-3	-24
CO[C@H]1CN(C)C(=O)c2cc(NS(=O)(=O)c3ccc(Cl)cc3)ccc2OC[C@H](C)N(C)C[C@H]1C	·	-1	·	·	-7
COc1cccc(-c2ncc3ccccc3c2COC(=O)N2CCOCC2)c1	3	53*	41	3	2
COCCNC(=O)C[C@H]1C[C@H]2c3cc(NC(=O)CC4CC4)ccc3O[C@H]2[C@@H](CO)O1	·	-3	·	·	6
SMILES	Wnt act	esBAF inh	MITF TRPM1 HTS	GAA850 FXN act	Statin myotox sup
CCCNC(=O)C[C@H]1CC[C@H]2[C@@H](COC[C@@H](O)CN2C(=O)Nc2ccc3c(c2)OCO3)O1	·	41*	·	·	3
C[C@@H]1CN([C@@H](C)CO)C(=O)c2cc(NC(=O)Nc3ccc(C(F)(F)F)cc3)ccc2O[C@@H]1CN(C)C	·	0	·	·	-19
O=C(NCc1ccccc1)c1ccc([N+](=O)[O-])cc1	-1	·	·	·	·
Cc1nc2sc3c(c2c(=O)o1)CCC3	·	-4	·	0	2
CC(C)(C)c1ccc(OCc2nc(-c3ccccn3)no2)c(Br)c1	51*	11	52	4	-20
C[C@@H]1CN([C@H](C)CO)C(=O)c2cc(NS(=O)(=O)c3ccc(F)cc3)ccc2O[C@@H](C)CCCCO[C@@H]1CN(C)Cc1ccccc1	·	-28	·	·	·
CO[C@@H]1CN(C)C(=O)c2ccc(NC(=O)Nc3c(C)noc3C)cc2OC[C@@H](C)NC[C@@H]1C	·	0	·	·	-27
c1ccc2oc(SCc3cn4ccccc4n3)nc2c1	?	·	37	3	·
O=C(C[C@H]1C[C@@H]2c3cc(NS(=O)(=O)c4ccc(F)cc4)ccc3O[C@@H]2[C@@H](CO)O1)N1CCOCC1	·	-2	·	·	5
COCC(=O)Nc1ccc2c(c1)OC[C@@H](C)N(Cc1cccc(F)c1)C[C@H](C)[C@H](OC)CN(C)C2=O	·	5	·	·	15
C[C@H](CO)N1C[C@H](C)[C@@H](CN(C)Cc2ccccc2)Oc2cc(C#CC3CC3)ccc2S1(=O)=O	·	-2	·	·	-53
CN(C)C(=O)C[C@H]1CC[C@@H]2[C@H](COC[C@H](O)CN2CC2CC2)O1	·	-4	·	·	-6
COc1ccc2cc(CCC(C)=O)ccc2c1	2	58*	108*	3	-5
CCn1c(N)c(C(=O)N2CCOCC2)sc1=S	-1	1	-1	-2	129*
O=C(NCC[C@@H]1CC[C@H](NC(=O)c2ccc3c(c2)OCO3)[C@H](CO)O1)Nc1ccc(Cl)cc1	·	31	·	·	-6
CSc1cccc(-n2cc(-c3ccc4c(c3)OCO4)[nH]c2=O)c1	·	45*	10	-3	-14
C/C=C/Cn1c(SCc2ccccc2)nc2c1c(=O)[nH]c(=O)n2C	-4	6	·	6	116*
COc1ccc(CN(C)C[C@H]2OCCCC[C@H](C)Oc3ccc(NC(=O)c4ccccc4)cc3C(=O)N([C@@H](C)CO)C[C@H]2C)cc1	·	2	·	·	·
O=C(Cc1ccccc1)Nc1nnc(-c2cccs2)s1	27	52*	77	4	9
CCC(=O)N1CCc2cc(Br)cc(S(=O)(=O)NCCN3CCCC3)c21	-2	2	6	1	-7
CC(C#Cc1ccc2c(c1)COc1c3ccccc3nn1-2)OC(C)(C)C (stereo not given)	15	104*	95*	3	-51
COc1ccc(-c2ccc3n(c2=O)C[C@H]2[C@H](CO)[C@@H](C(=O)N(C)C)[C@@H]3N2C(=O)c2cnccn2)cc1	·	3	·	·	27
COc1ccc(O)c(-c2nc(N)nc(N)n2)c1	30	2	71	4	0
CC(Oc1ccc(Cl)cc1Cl)C(=O)N(Cc1ccco1)C1CCS(=O)(=O)C1 (stereo not given)	-2	-2	-8	0	115*
Cc1c(C(=O)Nc2ccc(Br)cc2)cnn1C	40*	·	28	3	·
COc1ccc(NC(=O)N(C)C[C@H]2OCCCC[C@H](C)Oc3ccc(NC(=O)NC(C)C)cc3C(=O)N([C@@H](C)CO)C[C@@H]2C)cc1	·	2	·	·	·
O=C(CSc1ccc(Cl)cc1)OCc1nnc(-c2ccccc2)o1	·	-2	2	1	69*
CC1(C)CC(=O)C(N=Nc2ccc(Cl)cc2)=C(O)C1	-5	·	13	1	·
CC(C)NC(NC(=O)Cc1ccccc1)C(Cl)(Cl)Cl (stereo not given)	·	-8	9	0	-23
